Test results as given in PubChem BioAssay (NCI).
Where “and” joins values, the source holds several entries; their conditions need not be identical. Equal entries are not always repeated. Compounds without any hit were thinned out: in the full panel of roughly 83,000, 20% have a hit.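 Percent growth is the endpoint: 0 to 100 indicates growth inhibition (40 means 60% inhibition), 0 means no net growth, and negative values indicate cell death.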 Unmarked numbers belong to inactive results. Calls of active or inactive are those of the source. How the source made its calls: active means growth percent below 10; inactive means the rest.

What follows are compounds tested on PC-3 prostate (assay: NCI-60 one-dose screen, 48 h (100 = growth as untreated, 0 = no growth, -100 = all killed)). Conditions: 10 µM unless noted.
Work on `C[N+]1=C(/C=C\C=C\c2ccccc2)C(C)(C)c2ccccc21` yielded a growth of 30.7%. In the case of `O=C(/C=C/C12c3ccccc3C(c3ccccc31)C1C(=O)NC(=O)C12)c1ccncc1` (stereo unspecified), the growth is reported as 20.8%. For `CN1CCN(Cc2ccc(NC(=O)c3nc4ccc5[nH]ncc5c4c4c3CCCC4)cc2C(F)(F)F)CC1`, the growth was -83.5% (active). `CC(=O)c1nn(-c2ccccc2)/c(=N/N=Cc2cn(-c3ccccc3)nc2-c2cc3ccccc3oc2=O)s1` showed a growth of 101%. `CN1CCN(Cc2ccc(NC(=O)c3cccc(C#Cc4c(N)ncc5ccc(F)cc45)c3)cc2C(F)(F)F)CC1` was tested, and the growth was -19.2% (active). `CCN(C(=O)N1CCN(c2cc3c(cc2F)c(=O)c(C(=O)O)cn3C2CC2)CC1)c1nc(-c2ccccc2)cs1` was tested, and the growth was 11.5%. In the case of `COc1ccc(-c2ccccc2)cc1-c1c(Nc2cc(Cl)cc(Cl)c2O)c(=O)c1=O`, the growth is reported as 12.5%. Work on `COc1cc(CO)cc2cc3ccccc3nc12` yielded a growth of 104%. `N=C(N)c1ccc(-c2ccc(-c3ccc(Cl)c(Cl)c3)s2)cc1` was tested, and the growth was -24.1% (active). Work on `Cc1c(C(=O)OCCCCOC(=O)c2c(C)n(C)c3scc[n+]23)[n+]2ccsc2n1C` yielded a growth of 92.3%. Work on `COc1ccc(/C(C)=C(\c2ccc(OCCN3CCOCC3)cc2)c2ccc(OC(=O)C3CCCCC3)cc2)cc1` yielded a growth of 104%. With `CCOc1ccccc1NC(=O)c1cc2ccccc2cc1O` the growth was 20.9%. `O=S(=O)(Nc1ccc(F)cc1)c1ccc(-c2cnc(C3CC3)o2)cc1` was tested, and the growth was 31.2%. With `CN(C)c1ccc2nc3ccc(=O)cc-3sc2c1` the growth was 29.7% and 33%. For `COC(=O)N/N=C/c1c[n+]([O-])c2ccccc2[n+]1[O-]`, the growth was 86%. With `COc1cc(F)c(/C=C/c2cc(/C=C/c3cc(OC)c(OC)cc3F)n(-c3cc(F)cc(F)c3)n2)cc1OC` the growth was 10.4%. With `Clc1ccc(CNc2ccc3nc(CCC4CCCCC4)[nH]c3c2)cc1` the growth was 46.7%. For `FC(F)(F)Sc1ccc(/C=C/c2cc(/C=C/c3ccc(SC(F)(F)F)cc3)n(-c3ccccc3)n2)cc1`, the growth was 84.2%. For `CC(=O)N1N=C(c2ccc(Nc3nc(Nc4ccc(F)cc4)nc(Nc4ccc(F)cc4)n3)cc2)CC1c1ccccc1` (stereo unspecified), the growth was 70%. With `COC1/C=C/OC2(C)Oc3c(C)c(O)c4c(O)c(c(C=NOC(c5ccccc5)c5ccccc5)c(O)c4c3C2=O)NC(=O)/C(C)=C/C=C/C(C)C(O)C(C)C(O)C(C)C(OC(C)=O)C1C` (stereo unspecified) the growth was 9.81% (active). In the case of `Nc1ccccc1SC(CC(=O)c1ccccc1)c1ccc([N+](=O)[O-])cc1` (stereo unspecified), the growth is reported as 70.9% and 59.6%. For `Cc1ccc(/C=C/c2c(C(=O)/C=C/c3ccccc3)c(C)nc3ccccc23)cc1`, the growth was 31.3%. With `COc1ccc(/C=C(\C#N)c2cc3ccccc3[nH]2)cc1` the growth was 51%. Compound `Cc1ccc(Cl)cc1N1CCN(C(=O)[C@@H]2C[C@@H]2c2ccc(F)cc2)CC1` has a growth of 69.1%. `COc1ccc(/C=C2/C(=O)N=C3N2NC(c2ccccc2)=CN3c2ccccc2)cc1` showed a growth of 96.1%. In the case of `COc1ccc2nc3cc(Cl)ccc3c(NCCCNCCC(C)O)c2c1` (stereo unspecified), the growth is reported as -50% (active). `COc1ccc(-c2nc(Cl)c3c(C)nn(-c4ccc(F)cc4)c3n2)cc1` showed a growth of 89.6%. With `C=CCOc1ccc(/C=C2\SC(=S)N(CCc3ccc(O)cc3)C2=O)cc1` the growth was 90.4%. For `O=C1N=c2ccccc2=C1c1sc(=S)n(C2CC(=O)N(c3ccc(Cl)cc3)C2=O)c1O` (stereo unspecified), the growth was 86.6%. In the case of `COc1c(O)c(O)cc2c3c(oc12)CC(c1ccc2c(c1)OCO2)CC3=O` (stereo unspecified), the growth is reported as 76.1%. In the case of `O=C(c1cccc(Br)c1)N1CCN(c2ccnc3cc(Cl)ccc23)CC1`, the growth is reported as 79%. `Cc1ccc(S(=O)(=O)OC[C@@]2(C)CC[C@]3(C)CC[C@]4(C)C(=C3C2)C=C[C@@H]2[C@@]3(C)CCCNC(C)(C)[C@@H]3CC[C@]24C)cc1` showed a growth of 43.5%. With `Oc1ccccc1C=Nc1ccc(N2CCN(c3ccccc3)CC2)cc1` the growth was 77.8%. In the case of `Fc1ccc(NC(c2ccc(F)cc2)C2CCN(CCCCc3ccccc3)CC2)cc1` (stereo unspecified), the growth is reported as 35%. `NCCOCCOc1ccccc1` gave a growth of 90.5%. Work on `COc1ccc(/C=C/C(=O)c2cc3c(N)c(C(=O)Nc4ccccc4)sc3nc2C)cc1` yielded a growth of 17.1%.
